According to the supplement of paper PMC10849652:
Targets with a hit are over-represented here; the source holds about 7,900 in all. About 0.6% of all pairs of compound and target were hits.

How the values were obtained:
Assay in all cases: log2 fold change, soluble protein after heating vs DMSO (PISA); higher = thermal stabilisation; K562 cells, 10 uM, 30 min; active = over 0.2 and 3.5 SD of the protein, either way, in both replicates (recomputed)
IRAK-1-4 Inhibitor I = compound: C1COCCN1CCN2C3=CC=CC=C3N=C2NC(=O)C4=CC(=CC=C4)[N+](=O)[O-] [IRAK-1-4 Inhibitor I]
Method in brief: (§1)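 Soluble protein was quantified by TMTpro 16plex LC-MS/MS after channel sums were equalised. It was obtained as the supernatant after 21,000xg for 90 min from pooled aliquots of K562 cells (2×10^6 cells/mL, 10 μM compound, 30 min) heated for 3 min across 48°C-58°C and extracted in PBS with 0.5% NP-40 at 4°C. Thermal stability values are relative to control samples and come from duplicates. They are given as log2 fold changes.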

ibrutinib = compound: C=CC(=O)N1CCC[C@@H](n2nc(-c3ccc(Oc4ccccc4)cc3)c3c(N)ncnc32)C1 [ibrutinib]
Method in brief: as §1

[1] = compound: CC(=O)c1cnc2ccc(-c3cc(Cl)c(O)c(Cl)c3)nc2c1N[C@H]1CC[C@H](CN(C)C)CC1
Method in brief: as §1

ralimetinib = compound: CC(C)(C)Cn1c(N)nc2ccc(-c3[nH]c(C(C)(C)C)nc3-c3ccc(F)cc3)nc21 [ralimetinib]
Method in brief: as §1

[2] = compound: CC(C)(O)CC(=O)NCCn1ccc2ncnc(Nc3ccc(Oc4cccc(C(F)(F)F)c4)c(Cl)c3)c21
Method in brief: as §1

[3] = compound: CC(C)C1=C2N=C(C=C(N2N=C1)NCC3=CC=CC=C3)NCCCCCCN
Method in brief: as §1

[4] = compound: CC(C)C[C@@H](C=O)NC(=O)[C@H](CC(C)C)NC(=O)[C@H](CC(C)C)NC(=O)OCc1ccccc1
Method in brief: as §1

pinometostat = compound: CC(C)N(C[C@H]1O[C@@H](n2cnc3c(N)ncnc32)[C@H](O)[C@@H]1O)[C@H]1C[C@@H](CCc2nc3cc(C(C)(C)C)ccc3[nH]2)C1 [pinometostat]
Method in brief: as §1

[5] = compound: CC1=C(C(CC(=O)N1)C2=CC=C(C=C2)C(F)(F)F)C(=O)NC3=C(C=C4C(=C3)C=NN4)F
Method in brief: as §1

[6] = compound: CC1=C(C2=C(C=C1)C(=O)C3=CC=CC=C3N2CCCN)C
Method in brief: as §1

[7] = compound: CC1=C(C=C(C=C1)NC(=O)C2=CC(=CC=C2)C(C)(C)C#N)NC3=CC4=C(C=C3)N=CN(C4=O)C
Method in brief: as §1

[8] = compound: CC1=C(C=C(C=C1)NC(=O)C2=CC(=CC=C2)N(C)C)NC(=O)C3=CC=C(C=C3)O
Method in brief: as §1

[9] = compound: CC1=CC=C(C=C1)SC2=C3C=C(SC3=CN=C2)C(=O)N
Method in brief: as §1

[10] = compound: CC1=NC(=CC=C1)C2=C(N=C(N2)C(C)(C)C)C3=CC4=NC=CN=C4C=C3
Method in brief: as §1

Nexturastat A = compound: CCCCN(Cc1ccc(C(=O)NO)cc1)C(=O)Nc1ccccc1 [Nexturastat A]
Method in brief: as §1

vemurafenib = compound: CCCS(=O)(=O)Nc1ccc(F)c(C(=O)c2c[nH]c3ncc(-c4ccc(Cl)cc4)cc23)c1F [vemurafenib]
Method in brief: as §1

[11] = compound: CCCS(=O)(=O)Nc1ccc(F)c(C(=O)c2c[nH]c3ncc(Cl)cc23)c1F
Method in brief: as §1

[12] = compound: CCCc1cc(C)[nH]c(=O)c1CNC(=O)c1cc(-c2ccnc(N3CCN(C)CC3)c2)cc2c1cnn2C(C)C
Method in brief: as §1

givinostat = compound: CCN(CC)Cc1ccc2cc(COC(=O)Nc3ccc(C(=O)NO)cc3)ccc2c1 [givinostat]
Method in brief: as §1

barasertib = compound: CCN(CCCOc1ccc2c(Nc3cc(CC(=O)Nc4cccc(F)c4)[nH]n3)ncnc2c1)CCOP(=O)(O)O [barasertib]
Method in brief: as §1

Measured: log2 fold change

NUDCD2 (UniProt Q8WVJ2)
Chain of UniProt Q8WVJ2 (Q8WVJ2 whole entry, looked up): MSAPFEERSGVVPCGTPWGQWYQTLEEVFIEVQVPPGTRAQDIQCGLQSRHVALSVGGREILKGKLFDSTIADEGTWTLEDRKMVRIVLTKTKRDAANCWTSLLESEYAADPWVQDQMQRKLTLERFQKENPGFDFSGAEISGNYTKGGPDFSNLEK
inactive: IRAK-1-4 Inhibitor I -0.032 | ibrutinib -0.035 | [1] -0.027 | ralimetinib 0.033 | [2] -0.045 | [3] -0.248 | [4] -0.012 | pinometostat 0.066 | [5] -0.023 | [6] -0.064 | [7] -0.018 | [8] -0.109 | [9] 0.117 | [10] 0.019 | Nexturastat A 0.082 | vemurafenib -0.014 | [11] 0.008 | [12] -0.039 | givinostat 0.047 | barasertib 0.104

NDUFA4 (UniProt O00483)
Chain of UniProt O00483 (O00483 whole entry, looked up): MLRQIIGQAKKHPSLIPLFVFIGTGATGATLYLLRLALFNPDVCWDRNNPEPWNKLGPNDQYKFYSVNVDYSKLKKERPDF
inactive: IRAK-1-4 Inhibitor I 0 | ibrutinib -0.019 | [1] -0.024 | ralimetinib -0.098 | [2] -0.029 | [3] -0.018 | [4] -0.009 | pinometostat -0.013 | [5] 0.032 | [6] 0.126 | [7] 0.046 | [8] -0.069 | [9] -0.003 | [10] 0.049 | Nexturastat A -0.033 | vemurafenib 0.002 | [11] 0.018 | [12] -0.023 | givinostat -0.099 | barasertib 0.044

NUP107 (UniProt P57740)
Chain of UniProt P57740 (P57740 whole entry, looked up): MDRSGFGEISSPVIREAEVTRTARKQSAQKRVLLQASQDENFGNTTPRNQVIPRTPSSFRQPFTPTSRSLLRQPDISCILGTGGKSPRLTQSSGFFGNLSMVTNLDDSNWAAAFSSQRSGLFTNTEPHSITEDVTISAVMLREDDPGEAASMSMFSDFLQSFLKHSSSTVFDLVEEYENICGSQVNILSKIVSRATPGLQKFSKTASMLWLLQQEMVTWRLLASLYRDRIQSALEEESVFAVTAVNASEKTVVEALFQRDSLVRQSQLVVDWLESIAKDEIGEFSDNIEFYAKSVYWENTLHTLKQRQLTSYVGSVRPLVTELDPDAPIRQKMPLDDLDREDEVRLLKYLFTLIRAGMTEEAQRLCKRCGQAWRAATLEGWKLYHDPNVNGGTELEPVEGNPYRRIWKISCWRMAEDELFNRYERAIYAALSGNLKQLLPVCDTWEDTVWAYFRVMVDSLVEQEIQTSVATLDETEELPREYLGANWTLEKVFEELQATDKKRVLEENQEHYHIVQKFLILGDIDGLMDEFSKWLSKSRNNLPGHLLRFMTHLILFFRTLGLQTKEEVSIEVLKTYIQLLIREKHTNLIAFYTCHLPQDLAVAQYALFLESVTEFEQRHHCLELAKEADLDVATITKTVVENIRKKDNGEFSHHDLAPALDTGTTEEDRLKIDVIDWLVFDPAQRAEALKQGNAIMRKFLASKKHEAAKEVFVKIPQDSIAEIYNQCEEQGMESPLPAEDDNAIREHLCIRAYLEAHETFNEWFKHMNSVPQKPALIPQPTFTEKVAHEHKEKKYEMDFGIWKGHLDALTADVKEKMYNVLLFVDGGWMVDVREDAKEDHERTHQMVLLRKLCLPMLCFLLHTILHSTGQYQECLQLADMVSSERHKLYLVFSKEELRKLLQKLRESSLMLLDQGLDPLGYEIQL
inactive: IRAK-1-4 Inhibitor I -0.054 | ibrutinib -0.152 | [1] -0.035 | ralimetinib 0.035 | [2] 0.023 | [3] -0.005 | [4] 0.089 | pinometostat 0.165 | [5] 0.062 | [6] -0.052 | [7] -0.035 | [8] 0.085 | [9] 0.117 | [10] 0.012 | Nexturastat A 0.17 | vemurafenib 0.1 | [11] 0.219 | [12] -0.031 | givinostat 0.011 | barasertib 0.017

MRPS24 (UniProt Q96EL2)
inactive: IRAK-1-4 Inhibitor I -0.048 | ibrutinib 0.009 | [1] -0.071 | ralimetinib -0.086 | [2] -0.094 | [3] -0.159 | [4] 0.051 | pinometostat 0.002 | [5] -0.031 | [6] -0.227 | [7] -0.01 | [8] -0.037 | [9] 0.047 | [10] -0.003 | Nexturastat A 0.095 | vemurafenib -0.065 | [11] 0.057 | [12] -0.016 | givinostat -0.035 | barasertib -0.024

NUMA1 (UniProt Q14980)
inactive: IRAK-1-4 Inhibitor I -0.107 | ibrutinib -0.051 | [1] -0.123 | ralimetinib 0.149 | [2] 0.073 | [3] -0.173 | [4] -0.02 | pinometostat 0.202 | [5] -0.018 | [7] 0.03 | [8] -0.029 | [9] -0.009 | [10] -0.073 | Nexturastat A 0.262 | vemurafenib 0.02 | [11] 0.005 | [12] 0.132 | givinostat 0.092 | barasertib 0.005
active: [6] -0.58

MNAT1 (UniProt P51948)
Chain of UniProt P51948 (P51948 whole entry, looked up): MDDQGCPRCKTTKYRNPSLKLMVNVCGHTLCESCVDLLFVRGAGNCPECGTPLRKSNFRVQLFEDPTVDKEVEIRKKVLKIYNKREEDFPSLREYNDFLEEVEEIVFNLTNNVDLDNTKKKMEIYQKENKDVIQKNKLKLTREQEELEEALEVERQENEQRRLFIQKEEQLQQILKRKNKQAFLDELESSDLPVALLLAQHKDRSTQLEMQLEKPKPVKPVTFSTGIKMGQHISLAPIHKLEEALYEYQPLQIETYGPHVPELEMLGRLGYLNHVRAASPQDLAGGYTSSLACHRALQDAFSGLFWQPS
inactive: IRAK-1-4 Inhibitor I 0.025 | ibrutinib 0.03 | ralimetinib -0.044 | [2] 0.024 | [3] 0.062 | [4] -0.028 | pinometostat 0.022 | [5] -0.016 | [6] -0.027 | [7] 0.004 | [8] -0.006 | [9] 0.001 | [10] 0.001 | Nexturastat A 0.043 | vemurafenib -0.006 | [11] 0.039 | [12] -0.037 | givinostat 0.069 | barasertib -0.003
active: [1] -0.221

OSTC (UniProt Q9NRP0)
active: [3] -0.377
inactive: IRAK-1-4 Inhibitor I -0.002 | ibrutinib -0.013 | [1] -0.022 | ralimetinib 0.004 | [2] -0.055 | [4] -0.046 | pinometostat -0.023 | [5] -0.031 | [6] 0.119 | [7] 0.001 | [8] 0.001 | [9] 0.047 | [10] 0.058 | Nexturastat A -0.114 | vemurafenib -0.115 | [11] 0.068 | [12] -0.058 | givinostat 0.076 | barasertib 0.061

NRF1 isoform 4 (UniProt Q16656)
active: [6] -0.419
inactive: IRAK-1-4 Inhibitor I -0.014 | ibrutinib -0.007 | [1] -0.059 | ralimetinib 0.024 | [2] 0.082 | [3] -0.125 | [4] -0.025 | pinometostat -0.004 | [5] -0.037 | [7] 0.002 | [8] 0.03 | [9] -0.015 | [10] 0.051 | Nexturastat A -0.316 | vemurafenib 0.004 | [11] 0.081 | [12] -0.007 | givinostat 0.042 | barasertib 0.034

NR2C2 isoform 2 (UniProt P49116)
Chain of UniProt P49116 (P49116 whole entry, looked up): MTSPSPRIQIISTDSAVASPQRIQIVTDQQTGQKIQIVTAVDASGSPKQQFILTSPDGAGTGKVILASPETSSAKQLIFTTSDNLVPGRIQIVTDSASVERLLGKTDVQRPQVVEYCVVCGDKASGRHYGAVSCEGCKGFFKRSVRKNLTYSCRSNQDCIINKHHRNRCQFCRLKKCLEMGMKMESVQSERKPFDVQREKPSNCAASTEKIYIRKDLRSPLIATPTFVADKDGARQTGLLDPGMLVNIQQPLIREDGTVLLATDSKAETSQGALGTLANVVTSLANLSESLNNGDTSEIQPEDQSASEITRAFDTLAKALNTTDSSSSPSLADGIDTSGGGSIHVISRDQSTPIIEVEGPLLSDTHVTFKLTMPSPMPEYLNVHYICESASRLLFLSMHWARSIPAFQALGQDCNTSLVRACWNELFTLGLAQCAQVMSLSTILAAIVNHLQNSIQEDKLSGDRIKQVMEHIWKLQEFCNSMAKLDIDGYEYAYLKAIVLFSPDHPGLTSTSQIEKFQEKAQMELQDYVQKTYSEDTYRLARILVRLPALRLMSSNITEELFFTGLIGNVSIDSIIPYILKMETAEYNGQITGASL
inactive: IRAK-1-4 Inhibitor I 0.004 | ibrutinib 0.022 | [1] -0.062 | ralimetinib -0.064 | [2] -0.048 | [3] -0.004 | [4] 0.058 | pinometostat 0.014 | [5] 0.045 | [6] -0.215 | [7] -0.017 | [8] 0.029 | [9] 0.114 | [10] -0.034 | vemurafenib -0.023 | [11] 0.03 | [12] 0.04 | givinostat -0.073 | barasertib 0.028
active: Nexturastat A -0.23

NCAPG (UniProt Q9BPX3)
inactive: IRAK-1-4 Inhibitor I -0.092 | ibrutinib -0.033 | [1] 0.084 | ralimetinib 0.038 | [2] -0.126 | [3] -0.197 | [4] -0.005 | pinometostat -0.003 | [5] -0.011 | [6] 0.016 | [7] 0.086 | [8] -0.074 | [9] 0.027 | [10] 0.038 | Nexturastat A 0.011 | vemurafenib 0.056 | [11] 0.091 | [12] 0.064 | givinostat 0.081 | barasertib 0.064

MRPS33 (UniProt Q9Y291)
inactive: IRAK-1-4 Inhibitor I -0.006 | ibrutinib 0.022 | [1] -0.004 | ralimetinib -0.038 | [2] -0.069 | [3] -0.034 | [4] 0.122 | pinometostat 0.096 | [5] 0.096 | [6] -0.158 | [7] 0.075 | [8] -0.078 | [9] -0.025 | [10] -0.004 | Nexturastat A 0.098 | vemurafenib 0.023 | [11] 0.073 | [12] -0.042 | givinostat 0.043 | barasertib -0.015

NASP (UniProt P49321)
Chain of UniProt P49321 (P49321 whole entry, looked up): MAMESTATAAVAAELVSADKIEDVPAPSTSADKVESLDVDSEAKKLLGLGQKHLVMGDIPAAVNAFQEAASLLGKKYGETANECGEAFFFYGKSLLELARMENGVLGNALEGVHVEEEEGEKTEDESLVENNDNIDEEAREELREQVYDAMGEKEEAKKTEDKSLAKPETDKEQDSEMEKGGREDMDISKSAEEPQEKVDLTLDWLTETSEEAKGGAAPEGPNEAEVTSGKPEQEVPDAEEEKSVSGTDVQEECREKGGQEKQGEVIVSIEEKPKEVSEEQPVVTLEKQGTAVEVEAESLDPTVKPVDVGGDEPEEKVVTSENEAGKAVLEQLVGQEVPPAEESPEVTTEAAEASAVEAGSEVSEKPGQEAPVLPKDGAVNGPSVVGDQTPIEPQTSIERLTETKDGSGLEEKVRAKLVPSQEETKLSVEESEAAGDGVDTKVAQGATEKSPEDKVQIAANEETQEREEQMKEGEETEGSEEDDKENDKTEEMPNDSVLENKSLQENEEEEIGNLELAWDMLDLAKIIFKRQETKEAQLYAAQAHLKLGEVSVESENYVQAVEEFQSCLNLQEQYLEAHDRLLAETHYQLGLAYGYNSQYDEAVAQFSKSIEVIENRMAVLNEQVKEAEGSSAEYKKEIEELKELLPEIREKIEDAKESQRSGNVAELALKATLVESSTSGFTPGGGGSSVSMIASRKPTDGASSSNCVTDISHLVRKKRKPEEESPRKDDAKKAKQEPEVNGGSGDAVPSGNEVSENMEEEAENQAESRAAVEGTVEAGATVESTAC
inactive: IRAK-1-4 Inhibitor I 0.01 | ibrutinib -0.044 | [1] 0.033 | ralimetinib 0.019 | [2] -0.004 | [3] -0.05 | [4] -0.009 | pinometostat -0.048 | [5] -0.021 | [6] -0.09 | [7] 0.012 | [8] -0.033 | [9] 0 | [10] 0.009 | Nexturastat A -0.058 | vemurafenib 0.037 | [11] 0.038 | [12] -0.006 | givinostat 0.001 | barasertib 0.027

MINK1 (UniProt Q8N4C8)
Chain of UniProt Q8N4C8 (Q8N4C8 whole entry, looked up): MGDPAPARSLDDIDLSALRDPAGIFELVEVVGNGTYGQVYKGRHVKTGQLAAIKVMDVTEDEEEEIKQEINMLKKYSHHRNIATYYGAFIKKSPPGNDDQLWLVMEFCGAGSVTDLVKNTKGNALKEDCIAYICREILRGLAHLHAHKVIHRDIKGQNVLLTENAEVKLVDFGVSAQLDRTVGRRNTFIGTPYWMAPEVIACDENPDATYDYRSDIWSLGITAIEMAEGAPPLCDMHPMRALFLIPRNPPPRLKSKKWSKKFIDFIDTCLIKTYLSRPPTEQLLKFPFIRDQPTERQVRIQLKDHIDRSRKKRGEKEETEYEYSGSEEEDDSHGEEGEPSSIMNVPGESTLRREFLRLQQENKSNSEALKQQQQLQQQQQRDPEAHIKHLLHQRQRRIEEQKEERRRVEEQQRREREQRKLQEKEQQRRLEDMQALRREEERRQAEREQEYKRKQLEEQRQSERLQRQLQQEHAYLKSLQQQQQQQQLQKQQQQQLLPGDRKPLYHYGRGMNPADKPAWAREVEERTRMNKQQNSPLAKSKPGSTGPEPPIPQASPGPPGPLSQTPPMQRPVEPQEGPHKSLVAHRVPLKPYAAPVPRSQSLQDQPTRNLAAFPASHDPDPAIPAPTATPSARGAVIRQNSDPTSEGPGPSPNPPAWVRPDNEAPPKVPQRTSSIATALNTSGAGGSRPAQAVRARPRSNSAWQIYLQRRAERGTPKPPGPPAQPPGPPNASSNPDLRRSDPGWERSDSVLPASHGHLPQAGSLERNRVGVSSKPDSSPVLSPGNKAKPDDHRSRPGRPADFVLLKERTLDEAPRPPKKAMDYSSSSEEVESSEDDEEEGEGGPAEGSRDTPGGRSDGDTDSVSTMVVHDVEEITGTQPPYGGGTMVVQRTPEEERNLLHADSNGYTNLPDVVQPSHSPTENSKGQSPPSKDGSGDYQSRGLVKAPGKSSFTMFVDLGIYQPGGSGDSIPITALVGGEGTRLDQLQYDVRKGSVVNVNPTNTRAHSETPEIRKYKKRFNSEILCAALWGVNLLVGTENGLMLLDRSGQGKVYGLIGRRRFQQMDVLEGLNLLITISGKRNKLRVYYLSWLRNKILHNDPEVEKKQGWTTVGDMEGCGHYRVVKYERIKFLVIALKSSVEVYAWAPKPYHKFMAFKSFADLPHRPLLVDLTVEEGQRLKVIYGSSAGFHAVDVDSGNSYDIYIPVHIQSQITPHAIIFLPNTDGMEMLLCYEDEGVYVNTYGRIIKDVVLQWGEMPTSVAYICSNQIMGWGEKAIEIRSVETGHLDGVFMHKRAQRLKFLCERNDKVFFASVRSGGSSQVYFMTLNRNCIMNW
active: [1] -0.715
inactive: IRAK-1-4 Inhibitor I -0.018 | ibrutinib 0.038 | ralimetinib -0.081 | [2] 0.053 | [3] 0.021 | [4] 0.044 | pinometostat 0.049 | [5] -0.017 | [6] 0.061 | [7] -0.04 | [8] 0.038 | [9] -0.003 | [10] 0.029 | Nexturastat A -0.007 | vemurafenib -0.004 | [11] 0.024 | [12] 0.003 | givinostat -0.007 | barasertib -0.016

NDUFAF6 (UniProt Q330K2)
inactive: IRAK-1-4 Inhibitor I 0.129 | ibrutinib -0.044 | [1] -0.107 | ralimetinib 0.039 | [2] -0.214 | [3] -0.235 | [4] 0.083 | pinometostat -0.132 | [5] 0.091 | [6] -0.109 | [7] 0.055 | [8] 0.068 | [9] 0.169 | [10] 0.024 | Nexturastat A -0.052 | vemurafenib -0.055 | [11] 0.035 | [12] -0.088 | givinostat -0.063 | barasertib -0.01

NHLRC2 (UniProt Q8NBF2)
Chain of UniProt Q8NBF2 (Q8NBF2 whole entry, looked up): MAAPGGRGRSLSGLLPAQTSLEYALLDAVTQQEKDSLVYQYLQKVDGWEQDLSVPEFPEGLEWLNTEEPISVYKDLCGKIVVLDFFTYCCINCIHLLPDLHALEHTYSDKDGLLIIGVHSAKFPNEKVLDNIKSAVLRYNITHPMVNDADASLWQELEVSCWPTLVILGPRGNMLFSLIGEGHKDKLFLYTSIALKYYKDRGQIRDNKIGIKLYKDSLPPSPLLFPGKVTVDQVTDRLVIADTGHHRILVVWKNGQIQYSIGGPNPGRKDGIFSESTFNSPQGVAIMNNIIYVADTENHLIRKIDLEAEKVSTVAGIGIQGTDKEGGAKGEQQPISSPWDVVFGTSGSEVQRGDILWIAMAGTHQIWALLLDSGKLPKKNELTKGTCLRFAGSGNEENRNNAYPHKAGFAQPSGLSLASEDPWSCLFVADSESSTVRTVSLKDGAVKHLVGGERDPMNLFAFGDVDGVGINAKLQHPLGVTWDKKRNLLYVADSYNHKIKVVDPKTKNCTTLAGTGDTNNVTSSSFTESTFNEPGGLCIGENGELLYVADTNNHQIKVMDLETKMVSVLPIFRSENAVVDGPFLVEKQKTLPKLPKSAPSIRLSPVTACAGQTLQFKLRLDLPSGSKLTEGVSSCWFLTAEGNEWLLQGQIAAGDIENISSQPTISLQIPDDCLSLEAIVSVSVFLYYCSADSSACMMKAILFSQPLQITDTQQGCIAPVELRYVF
inactive: IRAK-1-4 Inhibitor I 0.039 | ibrutinib 0.07 | [1] -0.02 | ralimetinib -0.122 | [2] -0.026 | [3] -0.124 | [4] 0.143 | pinometostat 0.013 | [5] 0.004 | [6] 0.023 | [7] -0.06 | [8] 0.225 | [9] -0.014 | [10] -0.014 | Nexturastat A -0.055 | vemurafenib -0.053 | [11] -0.048 | [12] -0.076 | givinostat -0.006 | barasertib -0.004

MKNK1 (UniProt Q9BUB5)
inactive: IRAK-1-4 Inhibitor I -0.078 | ibrutinib -0.034 | [1] 0.059 | ralimetinib 0.117 | [2] -0.032 | [3] -0.065 | [4] 0.168 | pinometostat -0.019 | [5] -0.018 | [6] 0.057 | [7] -0.008 | [8] -0.051 | [9] 0.03 | [10] 0.115 | Nexturastat A -0.094 | vemurafenib 0.021 | [11] 0.035 | [12] 0.022 | givinostat 0.012 | barasertib 0.033
